High-throughput results deposited in PubChem by National Center for Advancing Translational Sciences (NCATS).
Sampled rows, rich in hits. Any-hit rate of the full collection: about 9.4%.
AMA1-RON2 inh: qHTS for Inhibitors of AMA1-RON; Towards Development of Antimalarial Drug Lead: Primary Screen; Plasmodium falciparum AMA1 (3D7) - RON2 peptide interaction; AlphaScreen AMA1-biotinylated RON2 peptide binding; Potency, µM (titrated, usually from 58.2 µM), without a hit: at the top dose activity change, negative = inhibition, hits mostly inhibitors; hit rate 0.2% among 360,000;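 also: 0% = vehicle wells and -100% = peptide control; nearly all actives have a fitted effect of over 45% in size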
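AMA1 (3D7) with his tag at 25 nM final met compounds first, then biotinylated RON2 peptide at 25 nM; detection used donor plus acceptor beads, 10 µg/mL apiece, read by AlphaScreen after 30 min at room temperature.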
Pf growth 48h: Primary qHTS for delayed death inhibitors of the malarial parasite plastid, 48 hour incubation. AID 504832, 2011. Potency, µM (series often up to 28.7 µM), for inactives: at the top dose activity change, negative = inhibition, actives largely listed as inhibitors. hit rate 5.9% among 310,000. P. falciparum luciferase growth in erythrocytes, 48 h; also: % is scaled to controls: 0 for no effect and ±100 for the full control effect
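Erythrocytes infected with P. falciparum carrying an integrated firefly luciferase reporter (2% hematocrit, 0.1% parasitemia final) were exposed to compounds in RPMI 1640 with 0.5% Albumax at 37 C, 5% CO2. Growth inhibition was scored as reduced luminescence.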
Pf growth 96h: Primary qHTS for delayed death inhibitors of the malarial parasite plastid, 96 hour incubation; Potency, µM (top dose mostly 28.7 µM), inactives show at the highest dose activity change, negative = inhibition, hits mostly inhibitors; hit rate 6.9% among 320,000; P. falciparum luciferase reporter growth, 96 h; also: % is scaled to controls: 0 for no effect and ±100 for the full control effect
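Cell-based qHTS: luciferase-tagged P. falciparum in erythrocytes (2% hematocrit, 0.05% parasitemia final) incubated with compounds for 96 hours, 37 C, 5% CO2; luciferase detection reagent then added and luminescence measured.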
SARS PLP yeast: qHTS of Yeast-based Assay for SARS-CoV PLP | Potency, µM (titrated, usually from 32.9 µM), for inactives: at the highest dose activity, positive = growth rescue, usual class: activators | hit rate 0.19% among 330,000 | S. cerevisiae expressing SARS-CoV PLpro, growth rescue | AID 485353, 2010; calls by dose curve; also: 0% is about no effect; nearly all actives have a fitted effect of over 55% in size
* = called active by the depositor; [ ] = remark or other dose. Unless noted, calls follow the shape of the dose curve; as a rule, active = well fitted curve in the direction sought with a large enough effect; inconclusive = small, poorly fitted or top-dose-only effect, or another doubt; inactive = no such curve, though single readings can be large; an effect the other way counts as inactive or inconclusive. Potency is read from the fitted curve at half-maximal effect.

For CN(CC(=O)NCCN1CCN(c2ccccc2)CC1)S(=O)(=O)c1ccc2c(c1)CCC(=O)N2 the results were AMA1-RON2 inh 3%, Pf growth 96h 4.7µM* and SARS PLP yeast 5%.
`O=C(Nc1ccccc1N1CCCCC1)C1CC(=O)N(c2ccccc2F)C1` (centres undefined) gave AMA1-RON2 inh 7%, Pf growth 48h inconclusive, Pf growth 96h inconclusive and SARS PLP yeast -4%.
Screening CCN(CC)S(=O)(=O)c1cccc(C(=O)NC2CCCCC2)c1 returned AMA1-RON2 inh 2%, Pf growth 48h 19%, Pf growth 96h 1.7µM* and SARS PLP yeast 4%.
COc1cc(C(=O)NC2Cc3ccccc3C2)ccc1OC1CCN(C(C)=O)CC1 was read as AMA1-RON2 inh 7%, Pf growth 48h inconclusive, Pf growth 96h inconclusive and SARS PLP yeast -2%.
For O=C(CC(C(=O)O)C1CCCO1)NCc1ccccc1 (centres undefined) the results were AMA1-RON2 inh -3%, Pf growth 48h 2%, Pf growth 96h 17% and SARS PLP yeast 1%.
For Cc1ccnn1CCC(=O)N1CCCC(Nc2ccc(F)c(F)c2)C1 (centres undefined) the results were AMA1-RON2 inh 25%, Pf growth 48h 0%, Pf growth 96h 12µM* and SARS PLP yeast 4%.
Screening COc1cccc(/C=N/NC(=O)c2ccc(=O)[nH]n2)c1O returned AMA1-RON2 inh -17%, Pf growth 48h 5.9µM*, Pf growth 96h 0% and SARS PLP yeast 1%.
Oc1ccc(Cl)cc1CNCc1ccc(F)cc1 was read as AMA1-RON2 inh 13%, Pf growth 48h 5.2µM*, Pf growth 96h 5.2µM* and SARS PLP yeast 6%.
Screening CCNC(=O)CC1C(=O)N(c2ccc(F)cc2)C(=O)N1Cc1ccc(OC)cc1 (centres undefined) returned AMA1-RON2 inh 0%, Pf growth 48h 5%, Pf growth 96h 32% and SARS PLP yeast 0%.
`CC(C)[C@H](NC(=O)c1ccccc1Cl)C(=O)Nc1nc(-c2ccccn2)cs1` gave AMA1-RON2 inh 30%, Pf growth 48h 9.3µM*, Pf growth 96h inconclusive and SARS PLP yeast -2%.
`C#CCOCCOCCOCCNc1nc(N2CCN(C(=O)Cn3cc(CCCCN)nn3)CC2)nc(N2CCN(C(=O)Cn3cc(CC(C)O)nn3)CC2)n1` (centres undefined) gave AMA1-RON2 inh 0%, Pf growth 48h 11%, Pf growth 96h -18% and SARS PLP yeast 1%.
For CCOc1ccc(NC(=O)c2ccc(CNc3c(N4CCCC4)c(=O)c3=O)cc2)cc1 the results were AMA1-RON2 inh 1%, Pf growth 48h 19%, Pf growth 96h inconclusive and SARS PLP yeast 1%.
CCOC(=O)c1c[nH]c2c(C(=O)c3ccccc3)cc(Cl)cc2c1=O was read as AMA1-RON2 inh 13%, Pf growth 48h -6%, Pf growth 96h -8% and SARS PLP yeast 4%.
`CCN(CC)S(=O)(=O)c1cccc(NC(=O)CC2CCCC2)c1` gave AMA1-RON2 inh -3%, Pf growth 48h -1%, Pf growth 96h -18% and SARS PLP yeast 0%.
`O=C(Nc1ccc(F)cc1)Nc1nnc(Cc2ccccc2)s1` gave AMA1-RON2 inh 2%, Pf growth 48h inconclusive, Pf growth 96h 4.7µM* and SARS PLP yeast 13%.
Screening CCOC(CNc1c([N+](=O)[O-])c(=O)n(C)c(=O)n1C)OCC returned AMA1-RON2 inh 7%, Pf growth 48h -1%, Pf growth 96h 5% and SARS PLP yeast -5%.
For O=c1[nH]c(=O)n(Cc2ccco2)c2c1C(C(F)(F)F)(C(F)(F)F)N=C(CCc1ccccc1)N2 the results were AMA1-RON2 inh -4%, Pf growth 48h inconclusive, Pf growth 96h 2.3µM* and SARS PLP yeast 1%.
Screening Cc1cc(C)c(OCC(O)CNC(C)(C)C)c(C)c1 (centres undefined) returned AMA1-RON2 inh -14%, Pf growth 48h -16%, Pf growth 96h 15% and SARS PLP yeast 1%.
Screening c1coc(CNCc2cccs2)c1 returned AMA1-RON2 inh 7%, Pf growth 48h 23%, Pf growth 96h 9.3µM* and SARS PLP yeast 14%.
For CCCn1c(=N)n(CC(O)COc2cccc(C)c2)c2ccccc21 (centres undefined) the results were AMA1-RON2 inh -9%, Pf growth 48h 10µM*, Pf growth 96h 129% and SARS PLP yeast 7%.
`CCOC(=O)C1=C(CC)Nc2ccccc2N=C1NC(=O)Nc1ccc(Cl)c(Cl)c1` gave AMA1-RON2 inh inconclusive, Pf growth 96h 2.6µM* and SARS PLP yeast -40%.
COC(=O)C(Cc1ccc(O)cc1)NC(=O)C(CC(=O)OC(C)(C)C)NC(=O)OC(C)(C)C (centres undefined) was read as AMA1-RON2 inh 1%, Pf growth 48h 20%, Pf growth 96h 55% and SARS PLP yeast 4%.
Screening CCC(C)c1ccc(NC(=S)NCCn2cc(Cl)cn2)cc1 (centres undefined) returned AMA1-RON2 inh 15%, Pf growth 48h 9.3µM*, Pf growth 96h inconclusive and SARS PLP yeast 0%.
For O=C(NCCN1CCOCC1)c1cccc(S(=O)(=O)N(Cc2ccccc2)c2ccccc2)c1 the results were AMA1-RON2 inh -4%, Pf growth 48h 0% and Pf growth 96h -2%.
O=c1[nH]c(/C(Cl)=C/c2c(F)cccc2Cl)nc2cc(Cl)ccc12 was read as AMA1-RON2 inh 5%, Pf growth 48h -14%, Pf growth 96h 48% and SARS PLP yeast inconclusive.
Screening COc1ccc(C2=NN(C(=S)Nc3ccccc3)C(c3ccccc3)C2)cc1 (centres undefined) returned AMA1-RON2 inh -12%, Pf growth 48h 15µM*, Pf growth 96h 44% and SARS PLP yeast 20%.
For COc1ccccc1C/C(N)=N/OC(=O)c1cccc([N+](=O)[O-])c1C the results were AMA1-RON2 inh 5%, Pf growth 48h 9.3µM*, Pf growth 96h 33% and SARS PLP yeast -93%.
`CC(=O)Nc1ccc2c(c1)C(=O)c1ccccc1C2=O` gave AMA1-RON2 inh -2%, Pf growth 48h 284% and SARS PLP yeast -11%.
CCOC(=O)[C@]12CCC=C1N(CCC1=CCCCC1)C(=O)[C@H](CC(=O)NCc1cccc(C(F)(F)F)c1)C2 was read as AMA1-RON2 inh 0%.
Cc1oc(-c2ccccc2F)nc1CS(=O)(=O)CC(=O)N1CCN(Cc2ccccc2)CC1 was read as AMA1-RON2 inh 0%, Pf growth 48h -25%, Pf growth 96h inconclusive and SARS PLP yeast 6%.
Oc1ccccc1-c1nc(NCc2ccccc2)c2ccccc2n1 was read as AMA1-RON2 inh 20%, Pf growth 48h inconclusive, Pf growth 96h inconclusive and SARS PLP yeast 2%.
Cc1[nH]nc(NNC(=O)c2ccccc2)c1[N+](=O)[O-] was read as AMA1-RON2 inh 29%, Pf growth 48h 20%, Pf growth 96h 27% and SARS PLP yeast 0%.
For COCCCNC(=O)C(=O)NCCCOC(C)C the results were AMA1-RON2 inh -11%, Pf growth 48h 3%, Pf growth 96h 12µM* and SARS PLP yeast 0%.
